Shown are actives, neighbours in structure and some others; about 6.6% of the full set was active somewhere.
RGS4 inhibitor: blocks human RGS4-accelerated GTP hydrolysis; P49798; Potency, µM (series often up to 114 µM), for the others: top-dose activity change, negative = inhibition, usual class: inhibitors; Transcreener GDP fluorescence polarization, RGS4-accelerated GTP hydrolysis; 0.039% of 390,000 active; also: % is scaled to controls: 0 for no effect and ±100 for the full control effect; nearly all actives have a fitted effect of over 75% in size
Target sequence (P49798 whole entry, looked up): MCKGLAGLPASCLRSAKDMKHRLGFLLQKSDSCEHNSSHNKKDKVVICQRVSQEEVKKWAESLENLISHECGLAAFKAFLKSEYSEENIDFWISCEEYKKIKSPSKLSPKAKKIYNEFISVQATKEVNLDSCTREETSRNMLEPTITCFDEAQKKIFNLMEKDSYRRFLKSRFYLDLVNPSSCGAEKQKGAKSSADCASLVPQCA
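MLSMR compounds (23 nl, pin-transferred) preincubated 10 min at room temperature with a 500nM (2x) first reagent, then RGS4 at 900nM (2x) plus Transcreener GDP mix added; fluorescence polarization (620/688 nm) read before and after 90 min at 30 °C.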
TSG101-PTAP inh: blocks PTAP/TSG101 interaction to inhibit HIV-1 budding | Q99816 | 340,000 tested, under 10 active | Fluorescence polarization, FITC-PTAP peptide / Tsg101 binding | Potency, µM (highest dose often 115 µM), without a hit: top-dose activity change, negative = inhibition, usual class: inhibitors | AID 493005; active = well fitted inhibition curve with a large enough effect in the main read-out, with a control signal flat, not every such curve was filed as active; inconclusive = small, poorly fitted or top-dose-only effect, or effect the other way, or a change in a side signal; inactive = no such curve, though single readings can be large or run the other way; also: % of control where 0% means no effect
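Fluorescence anisotropy tracks displacement of a FITC-tagged PTAP peptide (50 nM) from the Tsg101 binding domain (10 uM), following a 20 min room-temperature incubation at pH 7.5.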
SW480 rerep: induces DNA re-replication in SW480 colon adenocarcinoma cells | 1.8% of 340,000 active | SW480 DNA re-replication, Hoechst DNA content imaging, 48 h | AID 624297 | Potency, µM (highest dose often 46.1 µM), inactives show top-dose re-replication activation, actives largely listed as activators; also: % of control where 0% means no effect; nearly all actives have a fitted effect of over 55% in size
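250 cells/well; 23 nL cpd via pin tool; 48 hr, 37 C, 5% CO2; Hoechst 40 min; imager read of total nuclear intensity, ex 405/em 500-530 nm.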
KB-V1 cytotox: KB-V1 MDR subline cytotoxicity; AID 1347076; 3.4% of 400,000 active; Potency, µM (top dose mostly 46.1 µM), hits mostly cytotoxic; KB-V1 MDR cells viability, CellTiter-Glo, 72 h; also: % is scaled to controls: 0 for no effect and ±100 for the full control effect; nearly all actives have a fitted effect of over 60% in size
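qHTS viability screen in drug-selected KB-V1 MDR cells: 72 h compound treatment at 37 degrees C, ATP luminescence end point.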
KB-3-1 tox: kills parental KB-3-1 adenocarcinoma cells; KB-3-1 viability, CellTiter-Glo ATP luminescence, 72 h; Potency, µM (titrated, usually from 46.1 µM), actives largely listed as cytotoxic; 1.4% of 400,000 active; AID 1347075; also: % is scaled to controls: 0 for no effect and ±100 for the full control effect; nearly all actives have a fitted effect of over 60% in size
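72 h, 37 °C compound treatment of KB-3-1 parental cells; CellTiter-Glo added, 10 min, luminescence read. Data corrected against DMSO-only plates and normalized before curve fitting.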
MCF10A rereplic: inducers of DNA re-replication in MCF 10A breast cells | MCF 10A DNA re-replication, Hoechst nuclear intensity, 48 h | Potency, µM (top dose mostly 46.1 µM), inactives show at the highest dose activity, positive = re-replication, usual class: activators | 2.9% of 350,000 active | AID 624296; also: % of control where 0% means no effect; nearly all actives have a fitted effect of over 50% in size
Active calls of the source: *; i = inactive; ? = inconclusive; . = no result given; ! = a repeat was not active; [ ] = dose if it differs, or a comment. Unless noted, calls follow the shape of the dose curve; as a rule, active = well fitted curve in the direction sought with a large enough effect; inconclusive = small, poorly fitted or top-dose-only effect, or another doubt; inactive = no such curve, though single readings can be large; an effect the other way counts as inactive or inconclusive. Potency is read from the fitted curve at half-maximal effect.

SMILES | RGS4 inhibitor | TSG101-PTAP inh | SW480 rerep | KB-V1 cytotox | KB-3-1 tox | MCF10A rereplic
CC(C)(C)c1ccc(C(=O)C[n+]2ccccc2Cl)cc1 | . | . | . | i | i | .
COc1ccccc1OCCn1cc(C(=O)c2ccco2)c2ccccc21 | -18% | -4% | -10% | 13µM* | i | 15%
CCCCCCCCCCCCCCCCCCN(CCCCCCCCCCCCCCCCCC)c1ccc(/C=C/c2ccc(C=O)cc2)cc1 | . | . | . | i | i | .
C=CCN1CC(=O)N2C(c3ccccc3)c3[nH]c4ccccc4c3C[C@H]2C1=O (some centres not stated) | -3% | -4% | ? | i | 6.5µM* | 4%
O=C(c1ccncc1)N(Cc1cc2ccccc2[nH]c1=O)C1CCCCC1 | -8% | -6% | 12% | ? | 9.2µM* | ?
Cc1ccc(O)c(-c2n[nH]c3c2C(c2ccc(F)cc2)N(Cc2ccco2)C3=O)c1 (configuration not stated) | 1% | . | . | i | ? | .
CC(C)(C)NS(=O)(=O)c1ccc(CCC(=O)Nc2ccc3c(c2)OCO3)cc1 | 11% | -6% | 0% | i | i | 5%
Cc1cccc(NC(=O)CN(C)CC(=O)NC(c2ccccc2)c2ccccc2)c1C | -6% | 1% | -3% | 3.3µM* | i | 0%
Cc1ccc(-c2nnc(Nc3ccc(Cl)cc3)c3ccccc23)cc1S(=O)(=O)N1CCOCC1 | -11% | . | . | i | i | .
CC1=CC2C(C(O)CC3(C)C2CC(C)C32OCOC23COCO3)C2(C)C/C(=C\O)C(=O)C=C12 (configuration not stated) | ? | 1% | 15µM* | ? | ? | 4.6µM*
O=C(NCc1ccc(F)cc1)c1cc(C2CCCCN2C(=O)c2ccc3c(c2)CCO3)on1 (configuration not stated) | . | . | . | ? | 21µM* | .
CCc1c(C)sc2c1CCN(Cc1cccc(OC)c1)C2c1ccccc1 (configuration not stated) | -11% | . | . | i | ? | .
O=C(O)Cc1ccc(NC(=O)C(c2ccccc2)c2ccccc2)cc1 | 9% | 3% | -2% | i | i | 1%
C=CCN1C(=O)c2cccc3c(N4CCCCC4)ccc(c23)C1=O | -15% | ? | ? | i | i | 16µM*
COc1ccc(OC)c2c1C(=O)c1ccccc1C2=O | 1% | ? | 2% | i | i | 11%
Cn1c(C(=O)OC(C(=O)NCC2CCCO2)c2cccnc2)cc2sccc21 (configuration not stated) | 19% | 0% | 1.3µM* | i | i | ?
Cc1ccc(C)c2[nH]c(=O)c(C(c3nnnn3C(C)(C)C)N3CC=C(c4ccc(F)cc4)CC3)cc12 (configuration not stated) | 28% | 0% | 0.16µM* | ? | i | ?
O=C(CSc1nnc(COc2ccc(F)cc2)o1)N1c2ccccc2CCc2ccccc21 | -16% | . | 14% | 6.5µM* | i | ?
COc1ccc2sc(N(CCCN(C)C)C(=O)c3ccc(S(=O)(=O)N4CCc5ccccc5C4)cc3)nc2c1 | -12% | 2% | 30% | 23µM* | ? | ?
Cc1ccc2nc3c(c(N)c2c1)CCN3c1ccccc1 | 20% | -4% | 3% | ? | i | 15%
COc1ccc2[nH]c(=O)c(CNC3CCCCC3)cc2c1 | 1% | -4% | -3%[9.22 µM] | i | i | 3%
C=CCc1cc(OC)ccc1OCC(O)CN1CCN(c2ccc(OC)cc2)CC1 (configuration not stated) | 13% | 0% | 8% | 18µM*! | i | ?
O=C(NCCc1ccc(Cl)cc1)C(=O)NCC(c1ccc2c(c1)OCO2)N1CCOCC1 (configuration not stated) | -26% | . | . | . | . | .
CC(C)OC(=O)Nc1ccc2nc(-c3cscn3)[nH]c2c1 | . | . | 5.3µM* | . | . | 9.4µM*
Cc1cc(C)c2c(=O)cc(C(=O)Nc3sc4c(c3C#N)CCCC4)oc2c1 | 7% | . | . | i | i | .

Screens as filed in PubChem BioAssay.
